Rows were chosen to be rich in hits. Some 0.79% of all compounds tested hit in one or more screens of this group.
DAGLB inh – diacylglycerol lipase beta (human) inhibition | Q8NCG7 | AID 504411 | HEK293T DAGLB membrane lysate, EnzChek fluorogenic substrate | actives 0.059% (n = 340,000) | inhibition, % at 5.17 µM; in the data active = inhibition above about 34%;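 also: 0% = enzyme with vehicle and 100% = wells lacking enzyme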
LANA-H2A inh – blocks KSHV LANA binding to histone H2A/H2B; cell-free LANA-H2A/H2B peptide, fluorescence polarization; AID 2629; inhibition, % (no concentration beside the values); actives 0.6% (n = 320,000); Q9QR71; in the data active = inhibition mostly above about 10%, no sharp cut-off; inactive = mostly below about 6.7%
HDAC3 inh – blocks human histone deacetylase 3; O15379; recombinant HDAC3, fluorogenic peptide/trypsin coupled, fluorescence; inhibition, % at 8.3 µM; actives 0.15% (n = 320,000); AID 2718; in the data active = inhibition above about 26%, passing the limit was not always enough
Target sequence (O15379 whole entry, looked up): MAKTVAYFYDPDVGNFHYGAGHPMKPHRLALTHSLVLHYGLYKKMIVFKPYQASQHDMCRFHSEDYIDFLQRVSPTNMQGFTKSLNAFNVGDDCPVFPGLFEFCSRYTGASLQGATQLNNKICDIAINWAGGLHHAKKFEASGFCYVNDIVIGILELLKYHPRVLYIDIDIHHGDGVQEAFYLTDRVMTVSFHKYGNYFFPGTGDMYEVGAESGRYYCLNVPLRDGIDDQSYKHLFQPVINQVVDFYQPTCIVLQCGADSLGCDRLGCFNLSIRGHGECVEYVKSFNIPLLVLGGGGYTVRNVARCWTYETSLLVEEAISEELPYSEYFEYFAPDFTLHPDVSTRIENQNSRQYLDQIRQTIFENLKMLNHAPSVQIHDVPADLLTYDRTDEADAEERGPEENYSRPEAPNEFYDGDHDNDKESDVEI
iPSC survival up – increases survival of single human iPS cells. actives 0.044% (n = 360,000). survival enhancement, % at 20 µM. hiPSC single-cell survival, ATPlite luminescence; 100% = ROCK inhibitor wells, 0% = DMSO; in the data active = survival enhancement above about 18%;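 also: cells exposed to compounds for 16 hours before the ATP read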
* marks the source's active call; other numbers are inactive results; ? = inconclusive; / = not tested or not shown; + = active, no number; ! = not confirmed by another sample.

SMILES	DAGLB inh	LANA-H2A inh	HDAC3 inh	iPSC survival up
CCOC(=O)c1cc(-c2ccccc2)sc1NC(=O)CSc1nncs1	-8.2	3.5	2.1	-0.4
Cc1ccccc1CN1CCN(CC(=O)NCc2ccccc2)CC1	1.0	21.0*	-0.4	0.0
CCS(=O)(=O)N1CCN(C(=O)c2cccc3ccccc23)CC1	-3.0	7.1	0.0	-0.3
O=C(N/N=C/C=C/c1ccccc1)c1ccccn1	-4.5	-0.7	3.5	0.4
COc1ccccc1Sc1nc(-c2ccccn2)ncc1OC	1.0	-1.1	1.8	23.0*
Cc1ccc(C)c(OCCC(=O)OCC(=O)N2c3ccccc3NC(=O)C2(C)C)c1	-2.1	12.3*	6.4	0.1
COc1cc(C(=O)N/N=C/c2coc3ccc(Cl)cc3c2=O)ccc1O	0.3	-4.5	96.2*	0.1
Cc1ccc(CNC(=O)c2ccccc2NC(=O)CN2CC(C)OC(C)C2)cc1 (stereo unspecified)	-4.2	4.5	-1.5	0.3
CC(C)CC(=O)N1CCN(C(=O)c2ccc(F)cc2)CC1	0.5	16.1*	-9.6	-0.7
Cc1cccc(N2CCN(C(=O)c3ccc(Cl)c(NC4=NC5CS(=O)(=O)CC5S4)c3)CC2C)c1 (stereo unspecified)	0.9	0.5	0.3	-0.4
NC(=O)NC(=O)CC1S/C(=N/N=C/c2ccccc2)NC1=O (stereo unspecified)	1.8	1.8	7.2	0.6
CC(=O)O[C@]1(C(C)=O)CC[C@H]2[C@@H]3C=C(Cl)C4=CC(=O)[C@@H]5C[C@@H]5[C@]4(C)[C@H]3CC[C@@]21C	-0.4	15.1*!	2.1	-2.4
Cn1c(N)c(C(=O)COC(=O)c2ccccc2C(=O)c2ccc(Cl)cc2)c(=O)n(C)c1=O	-3.1	-4.1	-0.6	1.4
O=C(C[C@H]1C/C=C\CC[C@H](Cc2ccc(F)cc2)C(=O)O[C@H](c2ccccc2)CNC1=O)N[C@H](CO)Cc1ccccc1	2.2	+	2.1	-1.2
COc1ccc(C(=O)N/N=C\c2coc3ccc(Cl)cc3c2=O)cc1	-2.9	3.9	/	0.4
O=C(CCNC(=O)N1CC(=O)Nc2ccccc21)Nc1cccc(Cl)c1	0.6	15.0*	0.8	-0.3
CC(C)c1ccc(NC(=O)[C@H]2CSCN2C(=O)[C@@H]2CCC(=O)N2)cc1	-1.2	-0.7	1.8	0.9
O=C(O)c1c(Cl)cccc1Cl	0.4	+	-1.4	1.8
Cc1ccc(C(=O)n2nnc3ccccc32)cc1[N+](=O)[O-]	1.8	-3.4	/	-0.7
COc1ccc(NC(=O)Cn2cnc3sc(C)c(S(=O)(=O)N4CCOCC4)c3c2=O)cc1Cl	-0.9	-4.7	1.2	1.0
O=S(=O)(c1cccs1)N1CCCCC1	-0.6	/	/	0.7
CN(C)S(=O)(=O)c1cccc(N=C2NN=C(c3ccccc3)CS2)c1	/	44.1*	9.5	/
O=C(NCc1ccco1)c1noc2c1CCCC2	1.8	0.9	-1.5	2.0
COc1cc(/C=C2\CCCc3c2nc2ccccc2c3C(=O)O)cc(Br)c1O	4.6	-2.5	4.4	-0.7
Cc1ccc(C(=O)N2C(=O)c3cccc(N)c3C2=O)o1	-0.2	19.6*	6.7	-0.7
SMILES	DAGLB inh	LANA-H2A inh	HDAC3 inh	iPSC survival up
COc1ccc(CNC(=O)COc2ccc(Br)c(C)c2)cc1	-6.8	-6.0	-3.9	-0.5
COC(=O)C(CC(C)C)NC(=O)c1ccc([N+](=O)[O-])c(C)c1 (stereo unspecified)	-1.8	2.1	-5.5	0.6
O=C(O)/C(=C\c1cccc(OCc2ccccc2)c1)c1ccc(F)cc1	3.5	10.5*	3.4	-0.2
COc1cc(NC(=O)[C@H]2CSCN2C(=O)[C@@H]2CCC(=O)N2)cc(OC)c1OC	-0.1	14.3*	-1.6	-0.4
COc1ccc2cc(CCC(C)=O)ccc2c1	1.4	12.5*	9.8	0.0
CN(CC(=O)OCC(=O)NCc1ccccc1)S(=O)(=O)c1ccc(Cl)cc1	-2.6	-0.9	-0.3	0.0
CCCc1c(C(=O)NNc2ccccc2OC)cnn1-c1ccccc1	0.9	17.8*	0.8	1.8
CCN(CC)S(=O)(=O)c1ccc(Cl)c(C(=O)OC2CC(C)OC2=O)c1 (stereo unspecified)	-0.6	-2.0	3.5	0.1
COc1ccc(Cn2c(=O)[nH]c3cc(C(=O)N4CCN(c5ccc(C(C)=O)cc5)CC4)ccc3c2=O)cc1	-1.2	3.9	1.3	-0.4
COc1ccccc1NC(=O)COC(=O)/C=C/c1ccc2c(c1)OCO2	-8.5	14.2*	-2.7	-0.7
O=C(NCCc1nc2ccccc2[nH]1)/C(=C/c1ccco1)NC(=O)c1ccccc1Br	0.2	13.9*	2.7	-0.1
COc1cc2c(cc1OC)C(SC)=NC1(CCCC1)C2	-1.1	0.9	-4.2	-1.4
COc1ccc(CCN2CC(C(=O)NCc3nc4ccccc4n3C)CCC2=O)cc1 (stereo unspecified)	-2.2	1.7	-2.0	-0.3
Cc1cc(NC(=O)C2CCN(C(=O)c3ccco3)CC2)ccc1Br	-1.6	0.4	?	0.2
O=C(CCC(=O)N1CCOCC1)NCc1cccc(C(F)(F)F)c1	-0.3	22.3*	3.5	-0.4
C/C(=C\c1ccccc1)C(=O)n1nnc2ccccc21	1.1	1.5	28.1*	-0.7
COc1cccc(C(CCc2cc(OC)c(OC)c(OC)c2)NC(C)=O)c1 (stereo unspecified)	2.8	/	/	-1.7
COc1cccc(CNC(=O)CC(NC(=O)c2ccccc2)c2ccccc2)c1 (stereo unspecified)	-11.8	32.0*	3.8	0.1
Cc1ccc2cc(C#N)c(NCCNC(=O)C3CCC3)nc2c1C	0.7	53.1*	-46.5	2.3
O=S(=O)(c1ccc2c(c1)OCCO2)C1CCC(S(=O)(=O)c2c(F)cccc2F)CC1 (stereo unspecified)	-0.6	4.5	40.2*	-0.7
O=C(N/N=C/C=C\c1cccc([N+](=O)[O-])c1)c1ccccn1	-1.4	61.1*	-5.7	-2.9
CC(=O)Nc1ccc(S(=O)(=O)N(C)CC(=O)OCC(=O)N2CCCCCC2)cc1	3.9	-10.2	2.8	3.1
CNc1nc(Cl)nc(NC(C)(C)C)n1	-0.6	2.7	-2.7	17.3*
CCOC(=O)C(NC(=O)CCl)(Nc1sc(C)c(CC)c1C#N)C(F)(F)F (stereo unspecified)	-2.2	-8.0	8.9	-1.4
O=[N+]([O-])c1ccc(F)cc1F	-2.5	51.5*	-4.5	0.5
CCCCc1nnc(NC(=O)C(C)Sc2nc(C)cc(=O)[nH]2)s1 (stereo unspecified)	4.0	12.3*	-2.6	-0.2
CC(C)CCNC(=O)c1onc(CSc2ccc(F)cc2)c1C(=O)NCCC(C)C	-2.6	5.2	-11.0	20.6*
CN(c1ccccc1)S(=O)(=O)c1cccc(NS(=O)(=O)c2cccc(C(=O)O)c2)c1	9.6	2.0	-1.9	-1.9

Source: PubChem BioAssay
